Reference: PubChem BioAssay AID651814 (National Center for Advancing Translational Sciences (NCATS), 2012)
Screen size: about 2,100 compounds; about 590 (28%) were called active. Another 42% or so got no clear call; they are omitted. Some of the results follow. Values without a mark were called inactive. Calls come from the whole dose curve; as a rule, active = well fitted inhibition curve with a large enough effect; inconclusive = small, poorly fitted or top-dose-only effect; inactive = flat fitted curve, though single readings scatter.

target: DNA dC->dU-editing enzyme APOBEC-3F (Homo sapiens) (UniProt Q8IUX4); experiment: qHTS for inhibitors of Vif-A3F interactions: Cherry picks; details: HeLa A3F-eYFP + Vif (tagged APOBEC3F with the HIV-1 protein that degrades it), eYFP fluorescence, 24 h; note: nearly all actives have a fitted effect of over 70% in size;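 for max response: % of control where 0% means no effect; active compounds raise eYFP fluorescence by blocking Vif-driven A3F loss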
Sequence (Q8IUX4 whole entry, looked up): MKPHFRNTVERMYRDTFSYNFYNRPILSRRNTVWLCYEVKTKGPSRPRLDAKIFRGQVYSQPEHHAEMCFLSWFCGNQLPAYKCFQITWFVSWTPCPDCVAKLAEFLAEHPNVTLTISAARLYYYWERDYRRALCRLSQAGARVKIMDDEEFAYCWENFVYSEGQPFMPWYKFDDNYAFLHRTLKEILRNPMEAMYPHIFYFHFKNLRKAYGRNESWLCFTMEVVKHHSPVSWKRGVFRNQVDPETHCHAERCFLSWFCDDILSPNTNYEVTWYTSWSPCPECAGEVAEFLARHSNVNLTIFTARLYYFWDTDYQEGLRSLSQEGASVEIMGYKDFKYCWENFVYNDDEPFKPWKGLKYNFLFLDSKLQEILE
How it was run: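 HeLa cells stably expressing A3F-eYFP plus Vif, cultured overnight, then exposed to compounds at several concentrations for 24 h at 37 deg C. Reduced Vif-driven degradation read as rising eYFP fluorescence (488 nm ex/500-530 nm em) by laser-scanning cytometry; MG132 as positive control.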
Potency is the fitted concentration of half-maximal effect.

Row | SMILES | max response | Potency
1 | CCCN1C(=O)/C(=C/C=C2\N(CC)c3ccccc3C2(C)C)SC1=S |  | 1.77 µM (active)
2 | Cc1sc(NC(=O)c2sc3nc4c(C)cccc4cc3c2N)c(C#N)c1C |  | 17.7 µM (active)
3 | CCN1C(=S)SC(=O)C1=C1C=C(C)N(Cc2ccco2)C(C)=C1 |  | 17.7 µM (active)
4 | O=C(Cc1cc2ccccc2o1)NCc1ccc(F)cc1 | -14% | 
5 | CCN(CC)c1ccc(/C=C(/C#N)c2nc3ccccc3[nH]2)c(OC(C)C)c1 |  | 2.06 µM (active)
6 | Cc1ccc(N=C2NC(=O)/C(=C/c3cn(C)c4ccccc34)S2)cc1C |  | 17.7 µM (active)
7 | CN(C)c1ccc(/C=C/C=C/c2ccnc3ccccc23)cc1 |  | 2.59 µM (active)
8 | Cc1ccc(NC(=O)Cc2ccc(-n3cccc3)cc2)c(C)c1 | -1.25% | 
9 | Cc1ccc2nc(/C(C#N)=C/c3ccc(-c4ccccc4C(=O)O)o3)[nH]c2c1 | -7.06% | 
10 | Cc1cc(C)c2nccc(/C=C/c3ccc(N(C)C)cc3)c2c1 |  | 10.3 µM (active)
11 | O=C(Cn1cnc2c(cnn2-c2ccc(F)cc2)c1=O)NCc1ccco1 | -25.6% | 
12 | O=C(NC(=S)N1CCN(c2ccccn2)CC1)c1ccccc1 | 0.282% | 
13 | NC(=O)CSc1nc2c(sc3ccccc32)c(=O)n1CCCC(=O)NCC1CCCO1 (stereo unspecified) | 3.7% | 
14 | O=C(NNC1=Nc2cccc3cccc1c23)c1ccc(Br)cc1 |  | 16.4 µM (active)
15 | Cc1ccc(S(=O)(=O)C(C#N)c2nc3ccccc3nc2N2CCCC2)cc1 (stereo unspecified) | -28.7% | 
16 | COc1ccc2oc(=N)c(C(=O)Nc3ccc(F)cc3)cc2c1 | -21% | 
17 | N#Cc1c(C(F)(F)F)cc(-c2ccccc2)nc1SCc1nc(N)nc(N2CCOCC2)n1 |  | 5.8 µM (active)
18 | CCc1ccc(-c2cc(C(F)(F)F)n3nc(C(=O)Nc4cnn(Cc5ccc(C)cc5)c4)cc3n2)s1 |  | 14.6 µM (active)
19 | COCCCNC(=S)N/N=C/c1ccc(OC)cc1 | -0.494% | 
20 | Cc1ccc(NC(=O)/C=C/c2ccc([N+](=O)[O-])s2)c(C)c1 |  | 5.17 µM (active)
21 | Cc1ccc(NC(=O)C(=Cc2ccc(C(=O)O)cc2)C(=O)Nc2ccc(C)cc2C)c(C)c1 |  | 5.59 µM (active)

Row | SMILES | max response | Potency
22 | CCc1ccc2nc(N(CCCN(C)C)C(=O)c3ccc(S(=O)(=O)N(C)C4CCCCC4)cc3)sc2c1 | -4.66% | 
23 | Nc1c(C(=O)Nc2ccc(S(=O)(=O)N3CCCC3)cc2)sc2nc3ccc(OC(F)(F)F)cc3cc12 |  | 20.6 µM (active)
24 | CC(=O)c1cccc(-c2ccnc3c2CC(C(=O)Nc2cccc(NS(C)(=O)=O)c2)O3)c1 (stereo unspecified) | -25.6% | 
25 | COC(=O)c1c(-c2ccccc2Cl)noc1/C=C/N(C)C | 2.98% | 
26 | O=C1c2ccccc2-c2nc3ccccc3cc21 | -23.6% | 
27 | Cc1cnc(NC(=O)CC(C)c2ccccc2)s1 (stereo unspecified) | -26.1% | 
28 | COc1ccc(/C=C/C=C2\NC(=S)NC2=O)cc1 | -26% | 
29 | CC(C)CC(=O)NC(=S)N(Cc1ccccc1)Cc1ccccc1 | -4.2% | 
30 | NC(=O)c1cccc(-c2ccnc3c2CC(C(=O)NCc2ccco2)O3)c1 (stereo unspecified) | -22.9% | 
31 | O=C(COc1ccccc1)NC(=S)Nc1cccc2c(O)cccc12 | -15.7% | 
32 | Cc1cc(/C=C2\SC(=S)N(C)C2=O)c(C)n1-c1ccccc1O |  | 20.6 µM (active)
33 | C=CCN1C(=O)c2cccc3c(N4CCCCC4)ccc(c23)C1=O |  | 16.4 µM (active)
34 | Cn1cc(/C=C/c2ccc3ccccc3n2)c2ccccc21 |  | 20.6 µM (active)
35 | CCOC(=O)C1=C(Cc2ccc(Cl)cc2)C(=O)c2ccccc2C1=O |  | 16.4 µM (active)
36 | CCn1c2ccccc2c2cc(NC(=O)CNCc3ccccc3OC)ccc21 | -24.7% | 
37 | O=C(CSc1nc2ccccc2s1)c1cc2ccccc2o1 | -2.01% | 
38 | COc1ccccc1/C=N/NC(=S)Nc1cccnc1 | -4.95% | 
39 | COC(=O)C1=COC(C)C2CN3CCc4c([nH]c5cc(OC)c(OC)cc45)C3CC12 (stereo unspecified) | -8.29% | 
40 | NNC(=S)Nc1c(F)cc(F)cc1Br | 1.43% | 
41 | O=C(Oc1ccc(Cl)c2cccnc12)c1ccco1 | -0.0527% | 
42 | COc1cc2nc(SCC(=O)NCc3ccco3)n(Cc3ccc(Cl)cc3)c(=O)c2cc1OC |  | 8.2 µM (active)

Row | SMILES | max response | Potency
43 | Cc1ccc(C(=O)O)cc1Nc1nc2ccccc2n2nnnc12 | -4.15% | 
44 | O=c1c2ccccc2nc(/C=C/c2ccc([N+](=O)[O-])o2)n1CCCO |  | 3.26 µM (active)
45 | COCCNC(=S)N/N=C(\C)c1ccc(OC(F)F)cc1 | 0.658% | 
46 | O=C(NCC1CCCO1)c1nn2c(C(F)(F)F)cc(-c3cc(Br)cs3)nc2c1Br (stereo unspecified) |  | 11.6 µM (active)
47 | FC(F)(F)c1ccccc1NC(=S)NN=C1CCCCCC1 | 0.807% | 
48 | C=CCNC(=S)N/N=C(\C)c1ccc(OC)cc1 | -3.87% | 
49 | O=C(O)c1ccc(N/N=C/C(Br)=C/c2ccccc2)cc1 | -18.2% | 
50 | O=C(Nc1nc2ccccc2s1)c1ccc([N+](=O)[O-])o1 | -26.2% | 
51 | COc1cc(/C=C2/SC(=Nc3ccc(O)cc3)NC2=O)ccc1O |  | 16.4 µM (active)
52 | COc1ccc2cc(C(=O)C3CCCN(Cc4ccccn4)C3)ccc2c1 (stereo unspecified) | 1.49% | 
53 | C[N+](C)(C)CCC(=O)N1C/C(=C/c2ccccc2)C(=O)/C(=C\c2ccccc2)C1 | -12.6% | 
54 | CCN(CC)c1ccc(/C=C/c2cc(-c3ccccc3)c3ccccc3n2)cc1 |  | 5.59 µM (active)
55 | O=C(O)c1ccccc1N/N=C/c1c(Sc2nnnn2-c2ccccc2)nc2ccccn2c1=O |  | 9.94 µM (active)
56 | O=C1/C(=C/c2ccc([N+](=O)[O-])cc2)Oc2cc(O)ccc21 | -5.76% | 
57 | COCc1cc(C)nc(SCC(=O)Nc2ccc3[nH]c(=O)[nH]c3c2)c1C#N | 0.302% | 
58 | O=[N+]([O-])c1ccc(N/N=C\c2cccn2-c2ccccc2)nc1 |  | 14 µM (active)
59 | CCc1ccc(NC(=O)c2sc3nc(C)c(C(=O)Nc4ccc(C)cc4C)c(-c4ccco4)c3c2N)cc1 |  | 23.1 µM (active)
60 | C1=Cc2ccccc2/C1=C\c1cc2c3c(c1)CCCN3CCC2 |  | 18.4 µM (active)
61 | Cc1cc(C)cc(NC(=O)/C=C/c2ccc([N+](=O)[O-])s2)c1 |  | 10.3 µM (active)
